The source of these data is the supplement of paper PMC8728848.

What all share (assay): glycan array binding signal (z-score within array); higher = stronger binding
Holding throughout (details): glycan notation: IUPAC condensed, linker removed

Assay [1] concerns the target GlcNAc(b1-3)Gal(b1-4)GlcNAc(b1-2)[GlcNAc(b1-3)Gal(b1-4)GlcNAc(b1-6)]Man(a1-6)[GlcNAc(b1-3)Gal(b1-4)GlcNAc(b1-2)Man(a1-3)]Man(b1-4)GlcNAc(b1-4)GlcNAc. The method in brief: (§1)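 The binding signal is a Z-score computed within each array and averaged over linkers. Arrays of the same protein sequence at different concentrations or buffers were also averaged together. Data originate from 3228 arrays in the Consortium for Functional Glycomics database, kept only where the protein sequence was available.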

The target of assay [2] is GlcNAc(b1-3)Gal(b1-4)GlcNAc(b1-3)Gal(b1-4)GlcNAc(b1-2)Man(a1-3)[GlcNAc(b1-3)Gal(b1-4)GlcNAc(b1-3)Gal(b1-4)GlcNAc(b1-2)Man(a1-6)]Man(b1-4)GlcNAc(b1-4)[Fuc(a1-6)]GlcNAc. Summed up: as §1
Assay [3] has as its target GlcNAc(b1-3)Gal(b1-4)GlcNAc(b1-3)[GlcNAc(b1-3)Gal(b1-4)GlcNAc(b1-3)]GalNAc. The method in brief: as §1
The target of assay [4] is GlcNAc6S(b1-3)Gal(b1-4)GlcNAc. The method in brief: as §1
In a further assay the target is Man(a1-2)Man(a1-3)Man. The method in brief: as §1
The target of assay [5] is Man(a1-2)Man(a1-6)[Man(a1-3)]Man(a1-6)[Man(a1-2)Man(a1-2)Man(a1-3)]Man. The method in brief:
as §1

Assay [6] addresses Man(a1-3)[Man(a1-6)]Man(a1-6)[Man(a1-3)]Man. Summed up: as §1
Another assay has as its target MurNAc(b1-4)GlcNAc. The method in brief:
as §1

Assay [7] deals with Neu5Ac(a2-3)Gal(b1-3)GalNAc(b1-3)Gal(b1-4)GlcNAc. Summed up: as §1
Assay [8] concerns the target Neu5Ac(a2-3)Gal(b1-3)GlcNAc(b1-2)Man(a1-3)[Neu5Ac(a2-3)Gal(b1-3)GlcNAc(b1-2)Man(a1-6)]Man(b1-4)GlcNAc(b1-4)GlcNAc. The method in brief: as §1
The target of assay [9] is Neu5Ac(a2-3)Gal(b1-3)[GlcNAc(b1-6)]GalNAc. Summed up: as §1
Assay [10] deals with Neu5Ac(a2-3)Gal(b1-4)GlcNAc(b1-2)Man(a1-3)[GlcNAc(b1-4)][Neu5Ac(a2-3)Gal(b1-4)GlcNAc(b1-2)Man(a1-6)]Man(b1-4)GlcNAc(b1-4)GlcNAc. Summed up:
as §1

Assay [11] addresses Neu5Ac(a2-3)Gal(b1-4)GlcNAc(b1-2)Man(a1-3)[Neu5Ac(a2-3)Gal(b1-4)GlcNAc(b1-2)Man(a1-6)]Man(b1-4)GlcNAc(b1-4)[Fuc(a1-6)]GlcNAc. The method in brief:
as §1

Assay [12] addresses Neu5Ac(a2-3)Gal(b1-4)GlcNAc(b1-3)[Neu5Ac(a2-3)Gal(b1-4)GlcNAc(b1-6)]GalNAc. Summed up: as §1
Assay [13] has as its target Neu5Ac(a2-3)Gal(b1-4)GlcNAc(b1-6)[Gal(b1-3)]GalNAc. The method in brief: as §1
For assay [14], the target named is Neu5Ac(a2-3)Gal(b1-4)[Fuc(a1-3)]GlcNAc(b1-3)Gal. Summed up: as §1
The target of assay [15] is Neu5Ac(a2-3)Gal(b1-4)[Fuc(a1-3)]GlcNAc(b1-6)[Neu5Ac(a2-3)Gal(b1-3)]GalNAc. Summed up: as §1
The target in assay [16] is Neu5Ac(a2-3)Gal6S(b1-4)[Fuc(a1-3)]GlcNAc. The method in brief: as §1
For another assay, the target named is Neu5Ac(a2-3)GalNAc. The method in brief:
as §1

For assay [17], the target named is Neu5Ac(a2-6)Gal(b1-4)GlcNAc(b1-2)Man(a1-6)[GlcNAc(b1-2)Man(a1-3)]Man(b1-4)GlcNAc(b1-4)GlcNAc. Summed up: as §1
Assay [18] addresses Neu5Ac(a2-6)GlcNAc(b1-4)GlcNAc. Summed up: as §1
Assay [19] concerns the target Neu5Ac(a2-8)Neu5Ac(a2-8)Neu5Ac. The method in brief:
as §1

Assay [20] addresses Neu5Gc(a2-3)Gal(b1-4)GlcNAc. Summed up: as §1

Only a selection was taken, and the strongest signals are over-represented in it overall.

B1: GST Gap3 (Streptococcus parasanguinis) (protein)
chain: MTKQLISEIYWNEIRKGENYLYGSQIKFQEDLVNFYNPQLASGKPIVTFKSRTNYQGDRHSPDLPILIQGNRYLLEYQIDAVPANSFFLQLDFFNRQAEQIESIVLRNSGESFIFPKDTFTYTLTLMSAGCQSVTYQKFMIYDINDEEKKNHIVENRYLRELLPKDLDLVKNLIEYI
For the molecule B1, the “glycan array binding signal (z-score)” value was 3.45 in assay [1]; 0.269 in assay [2]; -0.518 in assay [3]; -0.145 in assay [4]; -0.273 in the assay with Man(a1-2)Man(a1-3)Man; -0.335 in [5]. Besides, the “glycan array binding signal (z-score)” value in assay [6] was -0.516; with MurNAc(b1-4)GlcNAc, -0.582; in [7], -0.123; in assay [8] it was -0.211; in [9], -0.638; in [10], -0.195. For the same molecule, the “glycan array binding signal (z-score)” value in assay [11] is 2.2; in assay [12], -0.511; in [13] it was -0.323; in [14], -0.462; in assay [15], 3.62; in assay [16], 0.06. Also, the “glycan array binding signal (z-score)” value with Neu5Ac(a2-3)GalNAc was -0.101; in [17], -0.269; in [18], -0.465; in assay [19], 0.585; in [20] it was -0.209.
